Reference: PubChem BioAssay AID1159580 (chemical genetic matrix, 2015)
Screen size: about 5,500 compounds; about 2,000 (36%) were called active. Inconclusive results (about 18%) are left out. No stated cut-off is given here; in the data, active means normalized growth mostly below about 0.91 (no sharp cut-off); inconclusive means no clear call, values can overlap the other calls; inactive means mostly above about 0.92. This is one part of the list.

Assay: chemical genetic growth profiling, strain panel (AID 1159580);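 further: tested at 20 µM; growth read once vehicle control cultures reached saturation at 30 °C; 1 = growth at the plate median or of vehicle wells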
Conditions: growth OD

Measured: normalized growth

N=C(N)N
inactive: S. cerevisiae deletion strains, locus YJR075W, strain HOC1, stronger effect = lower value 0.988 | S. cerevisiae deletion strains, locus YKL009W, strain mrt4, stronger effect = lower value 0.997 | S. cerevisiae deletion strains, locus YKL068W, stronger effect = lower value 0.982 | S. cerevisiae deletion strains, locus YKL085W, strain MDH1 (second series), stronger effect = lower value 0.97 | S. cerevisiae deletion strains, locus YKL085W, strain MDH1, stronger effect = lower value 0.97 | S. cerevisiae deletion strains, locus YKL160W, strain elf1, stronger effect = lower value 1 | S. cerevisiae deletion strains, locus YKL190W, strain CNB1, stronger effect = lower value 0.993 | S. cerevisiae deletion strains, locus YKR001C, strain vps1, stronger effect = lower value 0.996 | S. cerevisiae deletion strains, locus YKR026C, strain gcn3, stronger effect = lower value 0.999 | S. cerevisiae deletion strains, locus YKR091W, strain srl3, stronger effect = lower value 1 | S. cerevisiae deletion strains, locus YLL001W, strain dnm1, stronger effect = lower value 0.993 | S. cerevisiae deletion strains, locus YLL026W, stronger effect = lower value 0.994 | S. cerevisiae deletion strains, locus YLL041C, strain sdh2, stronger effect = lower value 1 | S. cerevisiae deletion strains, locus YLR027C, strain aat2, stronger effect = lower value 1.01 | S. cerevisiae deletion strains, locus YLR039C, strain RIC1, stronger effect = lower value 1.01 | S. cerevisiae deletion strains, locus YLR058C, strain SHM2, stronger effect = lower value 0.999 | S. cerevisiae deletion strains, locus YLR102C, strain apc9, stronger effect = lower value 0.986 | S. cerevisiae deletion strains, locus YLR113W, strain HOG1, stronger effect = lower value 0.996 | S. cerevisiae deletion strains, locus YLR221C, strain rsa3, stronger effect = lower value 0.982 | S. cerevisiae deletion strains, locus YLR258W, strain gsy2, stronger effect = lower value 0.996 | S. cerevisiae deletion strains, locus YLR262C, strain YPT6 (second series), stronger effect = lower value 0.991 | S. cerevisiae deletion strains, locus YLR262C, strain YPT6, stronger effect = lower value 1.01 | S. cerevisiae deletion strains, locus YLR268W, strain sec22, stronger effect = lower value 0.937 | S. cerevisiae deletion strains, locus YLR320W, strain mms22, stronger effect = lower value 0.983 | S. cerevisiae deletion strains, locus YLR330W, strain CHS5, stronger effect = lower value 0.991 | S. cerevisiae deletion strains, locus YLR342W, strain FKS1 (second series), stronger effect = lower value 1.13 | S. cerevisiae deletion strains, locus YLR342W, strain FKS1, stronger effect = lower value 0.993 | S. cerevisiae deletion strains, locus YLR357W, strain rsc2, stronger effect = lower value 0.977 | S. cerevisiae deletion strains, locus YLR370C, strain arc18, stronger effect = lower value 1.01 | S. cerevisiae deletion strains, locus YLR371W, strain rom2, stronger effect = lower value 0.961 | S. cerevisiae deletion strains, locus YLR384C, strain iki3, stronger effect = lower value 0.985 | S. cerevisiae deletion strains, locus YLR418C, strain cdc73, stronger effect = lower value 1.02 | S. cerevisiae deletion strains, locus YML016C, strain PPZ1, stronger effect = lower value 1 | S. cerevisiae deletion strains, locus YML032C, strain rad52, stronger effect = lower value 0.96 | S. cerevisiae deletion strains, locus YML120C, strain ndi1, stronger effect = lower value 1.02 | S. cerevisiae deletion strains, locus YML124C, strain tub3, stronger effect = lower value 0.991 | S. cerevisiae deletion strains, locus YMR058W, strain fet3, stronger effect = lower value 1 | S. cerevisiae deletion strains, locus YMR078C, strain ctf18, stronger effect = lower value 0.967 | S. cerevisiae deletion strains, locus YMR125W, strain sto1, stronger effect = lower value 0.996 | S. cerevisiae deletion strains, locus YMR129W, stronger effect = lower value 0.992 | S. cerevisiae deletion strains, locus YMR205C, strain PFK2, stronger effect = lower value 1.01 | S. cerevisiae deletion strains, locus YMR223W, strain ubp8, stronger effect = lower value 1.02 | S. cerevisiae deletion strains, locus YMR231W, strain pep5, stronger effect = lower value 0.994 | S. cerevisiae deletion strains, locus YMR263W, strain SAP30, stronger effect = lower value 0.992 | S. cerevisiae deletion strains, locus YMR307W, strain GAS1, stronger effect = lower value 1.14 | S. cerevisiae deletion strains, locus YNL067W, strain RPL9B, stronger effect = lower value 0.987 | S. cerevisiae deletion strains, locus YNL071W, strain lat1, stronger effect = lower value 1.01 | S. cerevisiae deletion strains, locus YNL128W, strain TEP1, stronger effect = lower value 0.995 | S. cerevisiae deletion strains, locus YNL153C, strain GIM3, stronger effect = lower value 1 | S. cerevisiae deletion strains, locus YNL183C, strain NPR1, stronger effect = lower value 0.949 | S. cerevisiae deletion strains, locus YNL209W, strain ssb2, stronger effect = lower value 1.02 | S. cerevisiae deletion strains, locus YNL233W, strain BNI4, stronger effect = lower value 0.994 | S. cerevisiae deletion strains, locus YNL248C, strain rpa49, stronger effect = lower value 0.92 | S. cerevisiae deletion strains, locus YNL250W, strain rad50, stronger effect = lower value 0.99 | S. cerevisiae deletion strains, locus YNL271C, strain bni1, stronger effect = lower value 0.993 | S. cerevisiae deletion strains, locus YNL298W, strain CLA4, stronger effect = lower value 0.999 | S. cerevisiae deletion strains, locus YNL307C, strain MCK1, stronger effect = lower value 0.991 | S. cerevisiae deletion strains, locus YNL322C, strain KRE1 (second series), stronger effect = lower value 0.997 | S. cerevisiae deletion strains, locus YNL322C, strain KRE1, stronger effect = lower value 0.993 | S. cerevisiae deletion strains, locus YNR049C, strain mso1, stronger effect = lower value 0.991 | S. cerevisiae deletion strains, locus YNR052C, strain pop2, stronger effect = lower value 0.971 | S. cerevisiae deletion strains, locus YOL006C, strain TOP1, stronger effect = lower value 0.979 | S. cerevisiae deletion strains, locus YOL012C, strain htz1 0.806 | S. cerevisiae deletion strains, locus YOL147C, strain pex11, stronger effect = lower value 0.976 | S. cerevisiae deletion strains, locus YOR001W, strain rrp6, stronger effect = lower value 0.949 | S. cerevisiae deletion strains, locus YOR061W, strain CKA2, stronger effect = lower value 0.991 | S. cerevisiae deletion strains, locus YOR069W, strain VPS5, stronger effect = lower value 0.999 | S. cerevisiae deletion strains, locus YOR070C, strain gyp1, stronger effect = lower value 0.979 | S. cerevisiae deletion strains, locus YOR080W, strain dia2, stronger effect = lower value 0.979 | S. cerevisiae deletion strains, locus YOR083W, strain WHI5, stronger effect = lower value 1.01 | S. cerevisiae deletion strains, locus YOR106W, strain vam3, stronger effect = lower value 1.01 | S. cerevisiae deletion strains, locus YOR136W, strain idh2, stronger effect = lower value 0.986 | S. cerevisiae deletion strains, locus YOR144C, strain elg1, stronger effect = lower value 0.977 | S. cerevisiae deletion strains, locus YOR184W, strain ser1, stronger effect = lower value 0.974 | S. cerevisiae deletion strains, locus YOR231W, strain MKK1, stronger effect = lower value 1.02 | S. cerevisiae deletion strains, locus YOR265W, strain rbl2, stronger effect = lower value 0.998 | S. cerevisiae deletion strains, locus YOR270C, strain vph1, stronger effect = lower value 0.969 | S. cerevisiae deletion strains, locus YOR290C, strain snf2, stronger effect = lower value 0.975 | S. cerevisiae deletion strains, locus YOR316C, strain cot1, stronger effect = lower value 0.965 | S. cerevisiae deletion strains, locus YPL051W, strain arl3, stronger effect = lower value 0.983 | S. cerevisiae deletion strains, locus YPL055C, strain LGE1, stronger effect = lower value 1.01 | S. cerevisiae deletion strains, locus YPL078C, strain atp4, stronger effect = lower value 1.01 | S. cerevisiae deletion strains, locus YPL106C, strain sse1, stronger effect = lower value 1.01 | S. cerevisiae deletion strains, locus YPL240C, strain hsp82, stronger effect = lower value 0.999 | S. cerevisiae deletion strains, locus YPL241C, strain CIN2, stronger effect = lower value 0.998 | S. cerevisiae deletion strains, locus YPL256C, strain CLN2, stronger effect = lower value 1.07 | S. cerevisiae deletion strains, locus YPR119W, strain clb2, stronger effect = lower value 0.974 | S. cerevisiae deletion strains, locus YPR141C, strain kar3, stronger effect = lower value 0.982 | S. cerevisiae deletion strains, locus YPR163C, strain tif3, stronger effect = lower value 0.976 | S. cerevisiae deletion strains, locus YPR167C, strain met16, stronger effect = lower value 0.971 | S. cerevisiae deletion strains, strain wtn01, stronger effect = lower value 0.981 | S. cerevisiae strains, strain wild type, stronger effect = lower value 1
